# Laboratory results from ChEMBL document CHEMBL4513216, “Probing the Open Global Health Chemical Diversity Library for Multistage-Active Starting Points for Next-Generation Antimalarials” (ACS Infect Dis, 2020).
# Among all 69,000 compounds or so, about 8,600 (12%) showed an effect of 50% or more. For the sample, strong results were picked, then their nearest neighbours and some compounds at random.
# Test system: Plasmodium berghei
# Assay: Screen against P. berghei liver stage (PbLuc), transformed with Luciferase, at 10uM
# Assay type: functional, HepG2
# Conditions: tested at 10 uM
row,Structure (SMILES),INHIBITION [%]
1,CCc1cccc(NC(=O)CCC(=O)N(C)Cc2nc(C)c[nH]2)c1,12.8
2,COCC1CN(CC2CC2)Cc2nccn2C1 (centres undefined),35.7
3,Cc1cnc(C(=O)N2CCC3(CC2)CN(c2ccccn2)CCO3)cn1,56.7
4,Cn1ccnc1CN1CCC2(CCCN2c2ncccn2)CC1,21.7
5,Cc1cnn(CC2CCCCN2CC(=O)NCc2ccccn2)c1 (centres undefined),-4.74
6,Cc1cccc(NC(=O)C2CCc3ccccc3N2)c1 (centres undefined),-71.7
7,CC(C)c1noc(CN2CCC(C3CCCCCN3S(C)(=O)=O)CC2)n1 (centres undefined),34
8,CN(C)CCn1c(=O)n(C)c(=O)c2ccccc21,-40.3
9,COCCN(Cc1ccco1)Cc1nc(-c2ccc(C)c(F)c2)no1,-16.7
10,O=C1NCCN1C1CCN(Cc2coc(-c3ccccc3)n2)CC1,33.3
11,OC1(CNc2cc(C(F)(F)F)nc3ccccc23)CCOCC1,-32.3
12,CC(=O)N1CCC(Cc2ccc(-c3ccnn3C)nc2)CC1,9.45
13,O=C(c1ccncc1)N1CCC2(CC1)C(=O)Nc1ccccc12,-16.9
14,COc1ccc(C(=O)NCC(c2cccn2C)N2CCCC2)cc1OC (centres undefined),52.4
15,Cc1nn(C)cc1-c1ccnc(N(C)Cc2cnn(C)c2)n1,74.5
16,CN(Cc1cccnc1)C1CC2(CCN(c3ncccn3)CC2)C1,-20.8
17,Cn1nccc1CNS(=O)(=O)c1cc(F)ccc1Br,6.02
18,Cc1nc(C)n(C2CCCN(C(=O)c3ccc(OC(C)C)nc3)C2)n1 (centres undefined),5.907
19,CCc1cc(C(=O)N[C@@H]2CC[C@@H](N3CCOCC3)[C@@H]2O)no1,10.9
20,N#Cc1ccccc1CN1C[C@H]2CC[C@@H](C1)N(Cc1cscn1)C2=O,6.8

row,Structure (SMILES),INHIBITION [%]
1,CCN1CC2(CCN(C(=O)C(C)Oc3ccc(F)cc3F)CC2)OC1=O (centres undefined),52.5
2,CC(=O)NCc1cc2n(n1)CCN(Cc1cc(-c3ccccc3)no1)C2,32.2
3,CC(C)Cn1cc2nc(N3CCCC3)[nH]cc-2c1=O,47.4
4,Cc1cnn(CCNCc2nc(CNC(=O)c3ccccc3)no2)c1,7.08
5,O=C(c1cccnc1)N1CCCC(c2ncncc2-c2ccncc2)C1 (centres undefined),44.8
6,CC1=N[C@@]2(CC[C@@H]3CN(Cc4ccccc4C)C[C@@H]32)C(=O)N1CC1CC1,28.4
7,CC(C)(O)c1cn(C2CCN(c3ncccc3Cl)CC2)nn1,25.7
8,c1coc(CN2CCO[C@H]3[C@H](OCC4CC4)CC[C@@H]32)c1,-2.27
9,CCC(CO)NC(=O)c1ccc2ccc(N(C)CC3CC3)n2c1 (centres undefined),-24.3
10,CN1Cc2ccccc2CC2(CCN(C(=O)N3CCOCC3)CC2)C1=O,26.5
11,Cc1cc(C)n(C2CCCN(C(=O)CCNc3ncccn3)C2)n1 (centres undefined),41.5
12,O=C(NCc1ccco1)[C@H]1C[C@H]2OCC[C@H]2N(C(=O)c2ccncc2)C1,-15.5
13,Cn1c(CN2CCC(OCc3cccnc3)CC2)cc2ccccc21,56.2
14,CCc1nn(-c2cc(Oc3cc(C)ccc3C)nc(C)n2)c(N)c1C#N,64.9
15,CS(=O)(=O)N1CCCC(C(=O)Nc2cnn(Cc3ccc(F)cc3)c2)C1 (centres undefined),30.8
16,Cn1c(CN2CCCC(c3noc(C4CC4)n3)C2)cc(=O)n(C)c1=O (centres undefined),-50.5
17,CS(=O)(=O)N1CCO[C@@H]2CN(Cc3ccc(F)cc3)CC[C@@H]2C1,10.5
18,COC(=O)CCCNC(=O)N1CCc2c(F)ccc(F)c2C1,28.7
19,CN(Cc1ccncc1)C(=O)NCc1cn(-c2ccccc2)nn1,56.3
20,Cc1c(C2CC(=O)Nc3c2cnn3C(C)(C)C)cnn1C (centres undefined),-56.7

row,Structure (SMILES),INHIBITION [%]
1,CC(C)c1ccc(C(=O)O)cc1S(=O)(=O)Nc1ccc(=O)n(C)c1,-3.87
2,Nc1nc2c(c(NCc3ccncc3)n1)CCCC2,-68.2
3,CCN1CCN(C(=O)COCc2nc(-c3ccncc3)no2)CC1,-2.92
4,CC(C)CS(=O)(=O)N1C[C@@H]2C[C@H](C(=O)NCc3ccccc3)[C@H](C1)O2,9.48
5,O=C(Nc1ccccc1)[C@H]1C[C@H]2CN(Cc3cccnc3)C[C@@H]1O2,59
6,Cc1nn(CCNS(=O)(=O)c2ccccc2)c(C)c1Cl,48.3
7,CS(=O)(=O)c1cccc(C(N)c2ccc(F)c(F)c2)c1 (centres undefined),-15
8,CN1CCC(C)(CNC(=O)c2ccc(SCc3cccnc3)cc2)CC1,34
9,CCOc1ccccc1C(=O)NCCC(O)c1ccoc1 (centres undefined),85.5
10,CCN(Cc1ccncc1)c1nc(C)nc2oc(C)nc12,40.6
11,Nc1c(N2CCCCC2)ncnc1N1CCOCC1,10.5
12,Cc1ccccc1CNCc1cc(Cl)ccc1O,15
13,CCOc1nnc(CN2CCN(CCOC)C(C)C2)s1 (centres undefined),51.7
14,CCC(CNC(=O)c1cc(OC)ccc1Br)N1CCc2ccccc2C1 (centres undefined),33.5
15,Cc1nc(CN2CCC(C(=O)O)(n3ccc(-c4ccco4)n3)CC2)co1,5.14
16,CCn1nccc1S(=O)(=O)N1CCC2(CCCN(C(C)C)C2=O)C1 (centres undefined),33
17,CC(=O)N1CCCCCC1C1CCN(Cc2nc(C3CC3)no2)CC1 (centres undefined),55.4
18,CCOc1cc(C)nc(N2CCN(C(=O)C(C)NC(C)=O)CC2)n1 (centres undefined),60.5
19,COc1ccc(-c2ccc(C(=O)N3CCOCC3CC(=O)O)o2)cc1 (centres undefined),1.71
